# Laboratory results published in PubChem BioAssay AID504832 (National Center for Advancing Translational Sciences (NCATS), 2011).
# Among all 310,000 compounds or so, about 18,000 (5.8%) were called active. About 22% were inconclusive and are not listed. The call rests on the fitted dose curve; in most records, active means well fitted inhibition curve with a large enough effect; inconclusive means small, poorly fitted or top-dose-only effect, or another doubt; inactive means no such curve, though single readings can be large or run the other way. What follows is part of a selection rich in actives, with near analogues and random picks from the rest. Entries that show only a call come without a potency.
# Test: Primary qHTS for delayed death inhibitors of the malarial parasite plastid, 48 hour incubation
# Conditions: P. falciparum luciferase growth in erythrocytes; series mostly up to 28.7 µM
# Method in brief: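 Here the parasites carry a stable luciferase gene and grow inside erythrocytes in Albumax-based RPMI medium with compound for one erythrocytic cycle. Activity is scored as loss of luminescent signal.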
# Potency means the concentration at half of the fitted maximal effect.
row,SMILES,Potency
1,C=CCCN(Cc1ccccc1)S(=O)(=O)c1ccccc1Br,inactive
2,COc1ccccc1CNS(=O)(=O)c1c(C)[nH]c(C)c1C(=O)N1CCCCC1,inactive
3,C=CCSc1ccc(S(=O)(=O)N2CCN(C)CC2)cn1,inactive
4,COc1ccc(CNC(=O)COC(=O)c2c(C)nn(-c3ccccc3)c2C)cc1OC,inactive
5,O=C(/C=C/Nc1ccccc1OC(F)(F)F)C(F)(F)F,inactive
6,Cc1cccc(OCCC(=O)OCc2csc(CC(=O)Nc3ccccc3C)n2)c1,inactive
7,CCc1nnc(NC(=O)CSc2nc3ccccc3c(=O)n2CCCOC)s1,inactive
8,CCOc1ccc(C(=O)CCN2CCOCC2)cc1,inactive
9,Cc1nc(NC(=O)c2cccc(Cl)c2)sc1-c1csc(Nc2cccc(Cl)c2)n1,8.28 µM (active)
10,COc1ccc(Cl)cc1NC(=O)COc1ccc2c(c1)OCO2,inactive
11,CCOC(=O)c1c(C)[nH]c(C)c1S(=O)(=O)NCCCc1ccco1,inactive
12,O=C(c1ccccc1)c1ccc(OCC(O)CN2CCCC2)cc1 (configuration not stated),inactive
13,O=C(CC1Nc2ccccc2NC1=O)Nc1ccccc1NC(=O)CC1Nc2ccccc2NC1=O (configuration not stated),inactive
14,COc1ccc(CCNS(=O)(=O)c2cc3c(cc2C)NC(=O)CO3)cc1OC,inactive
15,COc1cccc(CN2CCN(Cc3ccc4cccc(F)c4n3)CC2CCO)c1 (configuration not stated),inactive
16,O=S(=O)(NC1CC1)c1ccc(Cl)cc1,inactive
17,O=C(CNC(=O)c1cccs1)N/N=C/c1cccc(Br)c1,inactive
18,O=C(Nc1ccc(F)cc1)C1CCCN(S(=O)(=O)c2ccc(-n3cnnn3)cc2)C1 (configuration not stated),inactive
19,Cc1ccc(S(=O)(=O)NCCC(=O)NC2CCN(Cc3ccccc3)CC2)cc1,inactive
20,Cc1cc(C)n(S(=O)(=O)c2cccc([N+](=O)[O-])c2)n1,inactive
21,COc1ccc(S(=O)(=O)N2CCCCC2)cc1NC(=O)c1cc([N+](=O)[O-])ccc1N1CCOCC1,9.28 µM (active)
22,O=c1c2ccccc2cnn1Cc1n[nH]c(=S)n1-c1ccccc1F,inactive

row,SMILES,Potency
1,Oc1ccc(/C=N/Nc2ccc(C(F)(F)F)cn2)cc1O,inactive
2,C=C(C)COc1ccc(-c2n[nH]c(C)c2-c2ccccc2OC)c(O)c1,8.28 µM (active)
3,CCC(=O)NCCc1nc2ccccc2n1CC,inactive
4,CC1Cc2ccccc2N1S(=O)(=O)c1ccc(Cl)nc1 (configuration not stated),inactive
5,COc1ccc(NC(=O)CNC(=O)Cc2ccccc2)cc1OC,inactive
6,Cc1cccc(C(=O)N2CCCC(Nc3ccc(C(C)C)cc3)C2)n1 (configuration not stated),inactive
7,CCOC(=O)/C(C#N)=C/c1ccc(N2CCN(Cc3ccccc3)CC2)cc1,inactive
8,CCC(C)(C)NC(=O)C(c1cccn1C)N(Cc1ccc(C)cc1)C(=O)Cn1nnc2ccccc21 (configuration not stated),inactive
9,Cc1ccc(N(C(=O)Cc2cccs2)C(C(=O)NCC2CCCO2)c2ccncc2)cc1 (configuration not stated),inactive
10,COC(=O)c1ccc2c(C(C)(C)O)c(C(C)(C)O)[nH]c2c1,inactive
11,COCc1ccc(CN2CCC(Oc3ccc(C(=O)NCc4ccccn4)cc3)CC2)o1,inactive
12,CCOc1ncccc1C(=O)OCC(=O)c1c[nH]c2ccccc12,13.1 µM (active)
13,CCOC(=O)c1cnc(-c2ccccc2)nc1Oc1ccc(C)cc1,3.29 µM (active)
14,COC(=O)c1cccc(N(C(=O)CNC(=O)c2cccs2)C(C(=O)NCC2CCCO2)c2ccc(OC)c(OC)c2)c1 (configuration not stated),inactive
15,Cn1cccc1-c1nc2ccccc2n1C,inactive
16,O=S(=O)(c1cccc(-c2nnc3n2CCCCC3)c1)N1CCOCC1,inactive
17,CC(=O)c1c(C)[nH]c(C(=O)CN2C(=O)NC(C)(C)C2=O)c1C,inactive
18,Cc1nnc(N/N=C/C2CC=CCC2)[nH]c1=O (configuration not stated),inactive
19,O=C(N/N=C/c1cccc(O)c1)c1cc2c(ccc3ccccc32)o1,inactive
20,O=C(C1=C[C@H](c2ccc(C(F)(F)F)cc2)C[C@H](OCc2ccc(CO)cc2)O1)N1CCN(Cc2ccccc2)CC1,3.7 µM (active)
21,O=C(NCc1ccco1)c1cccn2c(=O)c3c4c(sc3nc12)CCCC4,inactive
22,NC(=O)C1CC(=O)N(c2ccc(OCC(=O)NCc3ccccc3)cc2)C1 (configuration not stated),inactive

row,SMILES,Potency
1,COc1cccc(-n2cc(C(=O)O)c3ccccc3c2=O)c1,inactive
2,C=CCn1c(-c2ccccc2OCC)n[nH]c1=S,inactive
3,O=C(CCN1C(=O)[C@H]2CC=CC[C@H]2C1=O)NCc1nc(-c2ccccc2)no1,inactive
4,Cc1cccc(N(C(=O)c2sc(C)nc2C)C(C(=O)NCC2CCCO2)c2ccccc2)c1 (configuration not stated),inactive
5,COc1ccc(CCN(Cc2cc3cccc(C)c3[nH]c2=O)C(=O)N2CCCC2)cc1OC,8.28 µM (active)
6,CC1CCCCN1C(=O)CCS(=O)(=O)Cc1ccccc1 (configuration not stated),inactive
7,COc1ccc(CSc2nnnn2-c2ccc(C(=O)O)cc2)cc1,inactive
8,c1ccc2c(NCC3CCCO3)nc(-c3ccncc3)nc2c1 (configuration not stated),13.1 µM (active)
9,COc1ccccc1CNC(=O)C1CCN(S(C)(=O)=O)CC1,inactive
10,Oc1c(CN2CCN(c3ccc(F)cc3)CC2)cc(Cl)c2cccnc12,1.85 µM (active)
11,Cc1ccc(NC(=S)NC2CCCC2)cc1,inactive
12,O=C(NCCc1c[nH]c2ccccc12)C(=O)NCC1CCCO1 (configuration not stated),inactive
13,CC1=NN(Cc2ccccc2)C(=O)/C1=C/c1ccc(N(C)C)cc1,inactive
14,Cc1cc(C)c2c(-c3ccc(F)cc3)c(C#N)c(=O)n(C)c2n1,inactive
15,CCOC(=O)N1CCN(CCC(=O)Nc2ccccc2)CC1,inactive
16,COc1cccc(C(=O)Nc2c3c(nn2-c2cccc(C)c2C)CS(=O)(=O)C3)c1OC,10.4 µM (active)
17,C/C(=N\NC(=O)Cc1ccccc1[N+](=O)[O-])c1cccnc1,inactive
18,S=C(NCCc1ccccc1)N1CCn2cccc2C1c1ccncc1 (configuration not stated),10.4 µM (active)
19,COc1ccc(C(=O)CCc2ccccc2O)c(OC)c1,inactive
20,COc1ccc(NC(=S)NCC2CCN(c3ccc(OC)cc3)C2)cc1 (configuration not stated),11.7 µM (active)
21,COc1ccc(CCNC(=O)CCC(=O)NC2CCCCC2)cc1OC,inactive
22,CSc1ccc(C(=O)C2CCCN(Cc3ccn[nH]3)C2)cc1 (configuration not stated),inactive

row,SMILES,Potency
1,COCCOC(=O)c1[nH]c2c(c1C)C(=O)CC(c1ccc(OC)cc1)C2 (configuration not stated),inactive
2,CC(C)CCn1c(=O)c2c(nc3n2CCCN3Cc2ccccc2)n(C)c1=O,9.28 µM (active)
3,COc1ccccc1NC1=NC(c2ccc(Cl)cc2)N=C(N)N1 (configuration not stated),10.4 µM (active)
4,Cc1ccc(C)c(S(=O)(=O)Nc2cccc(-n3cnnn3)c2)c1,inactive
5,CC(C)C(=O)N1CCN(c2nc(-c3ccccc3)c3c(c2C#N)CC(C)(C)OC3)CC1,13.1 µM (active)
6,Cc1n[nH]c(=O)c2c(NC(=O)CSc3ccccc3F)oc(C)c12,inactive
7,CN(c1ccccc1)S(=O)(=O)c1cccc(C(=O)NNC(=O)c2ccncc2)c1,inactive
8,C/C(=N\OCC(=O)O)c1ccc(Cl)cc1,inactive
9,CCN(C(=O)c1cc([N+](=O)[O-])ccc1NCc1cccnc1)c1ccccc1,inactive
10,COc1cccc(CNC(=O)COc2cc(O)c3c(c2)OC(C)(C)CC3=O)c1,inactive
11,COCCCNC(=O)Cc1ccc(-n2c(C)nc3cccnc32)cc1,inactive
12,CN(c1cccc(NC(=O)Nc2ccc(Cl)cc2)c1)S(C)(=O)=O,inactive
13,COc1cc(C2C(C#N)=C(C)NC3=C2C(=O)CC(C)(C)C3)ccc1O (configuration not stated),10.4 µM (active)
14,N#Cc1c(/N=C/N2CCCC2)oc(-c2ccccc2)c1-c1ccccc1,4.65 µM (active)
15,CC1(C)O[C@H]2CC(=O)OCC23[C@H]2CC[C@@]4(C)[C@H](c5ccoc5)OC(=O)[C@H]5O[C@]54[C@]2(C)C(=O)C[C@@H]13 (some centres not stated),inactive
16,Cc1ccc(-c2ccnc3[nH]n(-c4ccccc4)c(=O)c23)cc1,inactive
17,O=C(NC(Cc1ccccc1)C(=O)O)/C(=C\c1ccccc1)NC(=O)c1ccco1 (configuration not stated),inactive
18,O=C(NCC1CCCO1)c1cc2c([nH]c3ccccc32)c(-c2ccc(F)cc2)n1 (configuration not stated),9.28 µM (active)
19,CCSc1nsc(NC(=O)Nc2ccccc2OC)n1,inactive
20,O=C(CCCN1C(=O)/C(=C/c2ccco2)SC1=S)Nc1ccccc1,inactive
21,COc1cc(NS(=O)(=O)c2ccccc2)ccc1-n1nc(C)cc1C,inactive
22,Cn1c(=O)c2ccccc2n(CC(=O)Nc2ccc3c(c2)OCCO3)c1=O,inactive

row,SMILES,Potency
1,Cc1cnc(NC(=O)c2ccc(Cl)nc2)s1,inactive
2,Cc1cc(C)cc(NC(=O)COc2coc(CN3CCN(c4ccccc4)CC3)cc2=O)c1,13.1 µM (active)
3,Cc1cccc(NC(=O)COC(=O)CCc2ccccc2)c1C,inactive
4,O=c1c2ccccc2ccc2ccc(P(=O)(O)O)cc12,inactive
5,CCOc1ccc(NC(=O)COc2ccc(C(=O)N3CCC(C(N)=O)CC3)cc2OC)cc1,inactive
6,O=C(Nc1ccc(CN2CCOCC2)cc1)c1cc(Cl)ccc1Cl,inactive
7,CC(=O)c1cccc(NC(=S)N2CCN(S(C)(=O)=O)CC2)c1,inactive
8,CC(C)CNC(=O)c1cc(-c2ccc(Br)cc2)on1,inactive
9,COc1ccc(CNC(=O)Cc2ccc(-c3ccccc3)cc2)cc1OC,inactive
10,CCC(C)NC(=O)CSC1=Nc2ccccc2C2=NC(CCC(=O)NCc3ccco3)C(=O)N12 (configuration not stated),inactive
11,Cc1cccc(C(=O)NCCCN(C)CCCNC(=O)c2cccc(C)c2)c1,inactive
12,Cc1ccc(S(=O)(=O)N2CC(C)N(S(C)(=O)=O)C2)cc1 (configuration not stated),inactive
13,Cc1ccc(C(=O)CSc2ccccc2C(=O)O)cc1,inactive
14,COc1ccccc1NC(=O)C1=C(C)Nc2nc3ccccc3n2C1c1cccs1 (configuration not stated),13.1 µM (active)
15,O=C(Nc1ccccc1)C1CCN(C(=O)c2ccc(Br)cc2)CC1,inactive
16,O=C(Nc1ccc(NC(=O)c2ccc3c(c2)OCO3)cc1)c1cccc(Cl)c1,inactive
17,C=CCn1c(=O)c(C(=O)Nc2ncccc2O)c(O)c2ccccc21,inactive
18,O=C(NCCCN1CCCC1=O)c1cccc(S(=O)(=O)NCc2ccccc2)c1,inactive
19,COCCOC(=O)C1=C(C)NC(=O)NC1c1ccc(Cl)cc1 (configuration not stated),inactive
